From PubChem BioAssay
The source made the active and inactive calls.

Key:
[1] = system: Human papillomavirus type 1a protein E7 (residues 44-93); test: small molecules binding HPV E7 44-93 – biochemical, small-molecule microarray, residues 44-93, 635 nm fluorescence, primary screen (AID 1108); conditions: fluorescence 635 nm, higher = more signal;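 note: E7 fragment applied at 1 µg/mL in TBST for 1 h at 4 C; score combines spot fluorescence with its signal to noise ratio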
[2] = hepatitis C replication reporter changes, two-sided – Huh7 cells, luciferase reporter, HCV replication inhibitor project, primary screen (AID 1109); conditions: Huh7 HCV replicon luciferase reporter, 48 h; higher = more signal;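 note: huh7 hepatoma cells harbouring a luciferase neomycin HCV replicon reporter; luciferase luminescence as measure of HCV replicon replication; test concentration not given here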
[3] = molecular target: Left-right determination factor 2 (Homo sapiens) (UniProt O00292); test: small molecules binding LEFTY2 protein – biochemical, small-molecule microarray, 635 nm fluorescence scan, primary screen (AID 1110); conditions: higher = more signal
[4] = molecular target: Calmodulin-1 (Homo sapiens) (UniProt P0DP23); test: small molecules binding calmodulin-1 with EGTA – biochemical, small-molecule microarray, Cy5-labelled CALM1, profiling panel (AID 1111); conditions: Cy5-CALM1 binding fluorescence, higher = more signal;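 note: labelled calmodulin applied in Tris saline Tween buffer holding calcium plus EGTA and DTT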
[5] = molecular target: Calmodulin-1 (Homo sapiens) (UniProt P0DP23); test: small molecules binding Ca-loaded calmodulin-1 – biochemical, small-molecule microarray, Cy5-labelled CALM1, plus calcium, artefact control for SMM control-protein annotation, profiling panel (AID 1112); conditions: Cy5-CALM1 binding fluorescence, higher = more signal;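 note: score merges spot fluorescence with signal to noise from triplicate slides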
[6] = probe aWnt5a binding to arrayed compounds – biochemical, biotinylated probe, 635/667 nm fluorescence, primary screen (AID 1113); conditions: small-molecule microarray, higher = more signal;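 note: score merges 667 nm fluorescence intensity with signal-to-noise per printed feature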
[7] = probe aShh binding to arrayed compounds – biochemical, biotinylated probe, 635/667 nm fluorescence, primary screen (AID 1114); conditions: small-molecule microarray, higher = more signal;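 note: probe is biotin-labelled aShh protein from a stem cell growth factor screen; measures binding of labelled protein to compounds printed on the slide; score merges feature fluorescence at 667 nm with signal-to-noise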
[8] = probe aNog binding to arrayed compounds – biochemical, biotinylated probe, 635/667 nm fluorescence, primary screen (AID 1115); conditions: small-molecule microarray, higher = more signal;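 note: probe is biotinylated aNog protein used at 0.15 µg/mL for 1 h at 4 C; z-score combines 667 nm fluorescence of each spot with its signal to noise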
[9] = molecular target: Torsin-1A-interacting protein 1 (Homo sapiens) (UniProt Q5JTV8); test: compound microarray binding of lysate hLAP1 – cell lysate, small-molecule microarray, COS7 lysate, 635/667 nm fluorescence, primary screen (AID 1116); conditions: 635 nm fluorescence, higher = more signal
[10] = molecular target: Alpha-bungarotoxin (Bungarus multicinctus) (UniProt P60615); test: compounds binding labelled alpha-BTX control protein – biochemical, small-molecule microarray, Alexa647 label, 635/667 nm fluorescence, artefact control for SMM control protein annotation, profiling panel (AID 1117); conditions: alpha-BTX-A647 binding fluorescence, higher = more signal
Albumin (Bos taurus) = Albumin (Bos taurus) (UniProt P02769); test: compounds binding labelled BSA control protein – biochemical, small-molecule microarray, Alexa647 label, 635/667 nm fluorescence, artefact control for SMM control protein annotation, profiling panel (AID 1118); conditions: BSA-A647 binding, fluorescence 635 nm, higher = more signal;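 note: score merges 667 nm emission intensity and signal-to-noise per printed compound spot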
[11] = probe aXIP binding to arrayed compounds – biochemical, NeuroSMM set, 635/667 nm fluorescence, primary screen (AID 1119); conditions: small-molecule microarray, higher = more signal, called active from +8 up or from −8 down;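 note: probe is the protein aXip251-270 applied at 1 µg/mL to compound-printed slides; binding of probe to printed compounds measured as 667 nm fluorescence plus signal to noise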
[12] = probe aNOTCH3 binding on compound microarray – biochemical, small-molecule microarray, 635/667 nm fluorescence, primary screen (AID 1120); conditions: higher = more signal;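 note: probe is a biotin-tagged antibody raised against NOTCH3 rather than NOTCH3 protein; score merges spot fluorescence near 667 nm with spot signal to noise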
[13] = probe aNOTCH2 binding on compound microarray – biochemical, small-molecule microarray, 635/667 nm fluorescence, primary screen (AID 1121); conditions: higher = more signal;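 note: score merges feature fluorescence read at 667 nm with its signal to noise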
[14] = molecular target: Carbonic anhydrase 2 (Homo sapiens) (UniProt P00918); test: compounds binding carbonic anhydrase 2 – biochemical, small-molecule microarray, Alexa647-labelled CAII, profiling panel (AID 1122); conditions: CAII-A647 binding fluorescence, higher = more signal
[15] = COS7 lysate on small-molecule microarray, probe aHis, 635 nm (AID 1123); conditions: COS7 cell lysate, fluorescence, higher = more signal;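 note: z-score combines 667nm fluorescence intensity with signal-to-noise per printed compound spot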
[16] = probe aLAP1 signal on lysate-treated microarray – cell lysate, small-molecule microarray, COS7 lysate, primary screen (AID 1124); conditions: probe aLAP1, fluorescence, higher = more signal;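 note: lysate comes from COS7 cells expressing LAP1 and is applied at 0.3 µg/mL; score merges spot fluorescence near 667 nm with signal-to-noise over triplicate slides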
Sam68 (KHDRBS1) = test: compounds binding KHDRBS1 protein – biochemical, small-molecule microarray, 635 nm fluorescence, primary screen (AID 1125); conditions: higher = more signal;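 note: score merges 667 nm channel intensity with signal to noise over triplicate slides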
[17] = system: Chordin-like protein 2 (CHRDL2); test: compounds binding chordin-like 2 – biochemical, small-molecule microarray, 635 nm fluorescence, primary screen (AID 1126); conditions: fluorescence 635 nm, higher = more signal;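 note: printed compound slides probed with Chrdl2 protein at 4 µg/mL for 1 h at 4 C; score merges 667 nm emission intensity with signal to noise over three replicate slides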
[18] = molecular target: Concanavalin-A (Canavalia ensiformis) (UniProt P02866); test: compounds binding concanavalin A lectin – biochemical, small-molecule microarray, Alexa647 label, 635 nm, artefact control for SMM control protein annotation, primary screen (AID 1127); conditions: ConA-A647 binding fluorescence, higher = more signal;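 note: z combines 667 nm emission intensity with signal-to-noise across three replicate slides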
Concanavalin-A (Canavalia ensiformis), sequence (P02866 whole entry, looked up): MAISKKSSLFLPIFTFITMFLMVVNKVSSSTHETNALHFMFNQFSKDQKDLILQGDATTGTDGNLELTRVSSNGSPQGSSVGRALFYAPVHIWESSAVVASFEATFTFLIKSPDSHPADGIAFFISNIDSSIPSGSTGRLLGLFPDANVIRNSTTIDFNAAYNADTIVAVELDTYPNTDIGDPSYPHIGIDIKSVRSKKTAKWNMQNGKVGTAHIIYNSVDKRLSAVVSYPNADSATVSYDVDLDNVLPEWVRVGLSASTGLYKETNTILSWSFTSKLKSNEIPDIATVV

Left-right determination factor 2 (Homo sapiens), sequence (O00292 whole entry, looked up): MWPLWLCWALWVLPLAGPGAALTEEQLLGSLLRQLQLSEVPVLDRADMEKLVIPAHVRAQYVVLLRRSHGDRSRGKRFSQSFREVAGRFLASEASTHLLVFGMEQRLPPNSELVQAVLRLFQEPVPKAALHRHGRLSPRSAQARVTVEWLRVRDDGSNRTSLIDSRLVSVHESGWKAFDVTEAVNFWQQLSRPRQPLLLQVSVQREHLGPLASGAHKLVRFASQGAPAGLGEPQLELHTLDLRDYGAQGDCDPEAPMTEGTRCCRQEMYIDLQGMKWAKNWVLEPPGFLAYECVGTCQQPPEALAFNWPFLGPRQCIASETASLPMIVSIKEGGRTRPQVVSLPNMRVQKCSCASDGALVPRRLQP
Albumin (Bos taurus), sequence (P02769 whole entry, looked up): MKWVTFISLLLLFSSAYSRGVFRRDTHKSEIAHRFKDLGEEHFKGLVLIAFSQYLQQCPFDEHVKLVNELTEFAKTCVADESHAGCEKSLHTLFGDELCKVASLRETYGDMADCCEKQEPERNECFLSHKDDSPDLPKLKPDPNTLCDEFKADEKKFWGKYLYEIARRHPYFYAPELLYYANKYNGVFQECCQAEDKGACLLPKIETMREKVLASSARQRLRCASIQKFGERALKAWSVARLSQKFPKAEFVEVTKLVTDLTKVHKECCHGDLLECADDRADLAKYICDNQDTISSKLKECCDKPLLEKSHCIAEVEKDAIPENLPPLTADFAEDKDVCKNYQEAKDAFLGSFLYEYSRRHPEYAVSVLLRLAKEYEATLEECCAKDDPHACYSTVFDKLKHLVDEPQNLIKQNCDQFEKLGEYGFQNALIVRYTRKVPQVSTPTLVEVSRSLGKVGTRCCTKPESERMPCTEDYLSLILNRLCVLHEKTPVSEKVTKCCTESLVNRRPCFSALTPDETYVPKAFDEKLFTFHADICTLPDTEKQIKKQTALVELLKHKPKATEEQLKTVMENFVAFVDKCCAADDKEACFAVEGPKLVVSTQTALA
Torsin-1A-interacting protein 1 (Homo sapiens), sequence (Q5JTV8 whole entry, looked up): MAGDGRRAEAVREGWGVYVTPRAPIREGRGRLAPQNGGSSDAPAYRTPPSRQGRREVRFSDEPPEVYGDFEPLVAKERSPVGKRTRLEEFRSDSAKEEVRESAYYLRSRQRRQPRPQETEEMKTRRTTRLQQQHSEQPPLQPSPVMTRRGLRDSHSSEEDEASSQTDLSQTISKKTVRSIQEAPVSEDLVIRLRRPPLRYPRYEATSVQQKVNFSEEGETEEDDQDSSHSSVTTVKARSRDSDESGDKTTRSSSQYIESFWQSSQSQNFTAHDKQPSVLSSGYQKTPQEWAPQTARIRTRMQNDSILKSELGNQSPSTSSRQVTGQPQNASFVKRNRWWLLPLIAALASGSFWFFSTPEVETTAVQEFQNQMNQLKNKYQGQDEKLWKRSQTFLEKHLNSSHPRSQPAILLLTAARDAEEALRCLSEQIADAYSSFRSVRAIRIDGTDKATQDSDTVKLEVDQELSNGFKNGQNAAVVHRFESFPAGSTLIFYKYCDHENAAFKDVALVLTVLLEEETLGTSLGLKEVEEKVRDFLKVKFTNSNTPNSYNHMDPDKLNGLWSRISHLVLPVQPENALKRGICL
Alpha-bungarotoxin (Bungarus multicinctus), sequence (P60615 whole entry, looked up): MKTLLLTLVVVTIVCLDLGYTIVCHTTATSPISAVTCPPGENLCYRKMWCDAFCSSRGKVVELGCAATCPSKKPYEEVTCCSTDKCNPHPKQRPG

Compound	composite z-score [1]	z-score [2]	composite z-score [3]	composite z-score [4]	composite z-score [5]	composite z-score [6]	composite z-score [7]	composite z-score [8]	composite z-score [9]	composite z-score [10]	composite z-score (Albumin (Bos taurus))	composite Z-score [11]	composite z-score [12]	composite z-score [13]	composite z-score [14]	composite z-score [15]	composite z-score [16]	composite z-score (Sam68 (KHDRBS1))	composite z-score [17]	composite z-score [18]
CN(C)C(=O)[C@]1(Cc2ccccc2)N=C(c2ccc(OCCCO)cc2)O[C@@H]1c1ccccc1	1.49	-1.88	-0.0054	1.25	0.529	0.0317	-0.214	1.43	1.8	0.917	0.62	0.572 (inactive)	-0.046	-0.0531	0.687	2.68	0.429	0.978	-1.01	0.915
CN1C(=O)[C@]2(CCS(=O)(=O)c3ccccc3)N=C(c3ccc(OCCCO)cc3)O[C@@H]2c2ccccc21	1.5	-2.63	-0.249	1.11	-0.545	-0.0704	-0.0119	-0.122	0.0996	0.836	0.568	0.222 (inactive)	0.0026	-0.121	0.531	2.81	0.354	1.2	0.502	0.838
C[N+](C)(C)CCCCCCNC(=O)[C@H]1C[C@H]2C(=O)NCC(=O)N2[C@H]1c1cccc(OCCO)c1	0.626	0.643	1.5	-0.748	-0.95	-0.096	-0.311	-0.231	0.509	0.355	-0.27	0.536 (inactive)	0.11	-0.0877	0.594	1.05	0.662	0.562	1.36	0.907
CC(=O)NCCCC[C@@H]1NC(=O)[C@@H]2C[C@H](C(=O)NCCCCCC[N+](C)(C)C)[C@H](c3ccc(O)cc3)N2C1=O	1.11	0.825	0.943	-0.504	-0.901	-0.15	0.0278	-0.347	0.343	-0.659	-0.78	0.0461 (inactive)	-0.0611	-0.0173	0.188	1.17	-0.414	0.992	0.965	0.301
CC(C)[Si](C#CCCCC#N)(O[C@H](c1ccccc1)c1cn([C@H](C)c2ccccc2)nn1)C(C)C	1.21	-1.91	0.392	-0.0129	-0.0984	-0.0924	0.318	-0.262	0.137	0.18	0.221	-0.0102 (inactive)	0.0357	-0.0405	0.506	0.879	0.0714	1.24	0.293	0.444
